Screens from PubChem.
Most compounds without a hit are left out; they make up all but 32% or so of the library.
CYP2C19 act – human CYP2C19 activators, primary screen, biochemical, luminescence; Cytochrome P450 2C19 (Homo sapiens), P33261; recombinant CYP2C19, luciferin-H EGE luminescence; hits give high values; 0 = fully inhibited enzyme, 1 = untreated enzyme; activation factor at 5 µM; 96,000 tested, under 10 active; AID 1025, 2008;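 active = activation factor of at least 2 at 5 µM in the primary screen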;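 also: 0 = wells with 2.5 mM tranylcypromine and 1 = vehicle-only wells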
Target sequence (P33261 whole entry, looked up): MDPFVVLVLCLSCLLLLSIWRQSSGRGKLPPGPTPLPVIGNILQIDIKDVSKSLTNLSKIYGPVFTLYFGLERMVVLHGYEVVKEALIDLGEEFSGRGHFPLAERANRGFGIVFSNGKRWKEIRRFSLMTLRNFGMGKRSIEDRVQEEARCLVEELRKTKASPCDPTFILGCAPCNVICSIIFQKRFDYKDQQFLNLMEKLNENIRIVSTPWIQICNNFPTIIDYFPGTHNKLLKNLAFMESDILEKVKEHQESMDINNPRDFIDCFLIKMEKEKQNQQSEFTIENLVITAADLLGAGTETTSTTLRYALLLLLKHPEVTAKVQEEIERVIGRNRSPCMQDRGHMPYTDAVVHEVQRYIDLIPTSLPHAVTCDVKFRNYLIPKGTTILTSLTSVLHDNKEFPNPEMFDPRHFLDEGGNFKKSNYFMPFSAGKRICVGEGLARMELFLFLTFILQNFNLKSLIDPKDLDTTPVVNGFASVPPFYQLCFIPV
PostGolgi ctrl – growth inhibition of yeast control strain, primary screen, counter-screen for post-Golgi transport modulator project | efflux-deficient yeast background strain, growth absorbance A615, 16 h | inhibition, % at 10 µM | 98,000 compounds, 5% hits | AID 738, 2007
CYP2C9 inhib – blockers of cytochrome P450 2C9 activity – biochemical, luminescence, ADME assay, primary screen. P11712. CYP2C9 Supersomes, luciferin-H conversion. inhibition, % at 5 µM. 96,000 compounds, 20% hits. AID 777, 2007;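 active = blocking of liver enzyme CYP2C9 beyond about 50% at 5 µM, limit read from the data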
PostGolgi yeast – phenotypic screen on post-Golgi transport, primary screen; post-Golgi transport phenotypic cell assay; AID 739, 2007; 98,000 compounds, 0.9% hits; inhibition, % at 10 µM;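 also: yeast cells grown in 1536-well plates; yeast grown about 18 h at 30C before absorbance read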
CYP2C9 act – human CYP2C9 activators, primary screen, biochemical, luminescence; Cytochrome P450 2C9 (Homo sapiens), P11712; recombinant CYP2C9, luciferin-H conversion; hits give high values; factor 1 = untreated enzyme, 0 = blocked; activation factor at 5 µM; 96,000 compounds, 1.4% hits; AID 1024, 2008;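 active = activation factor of 2 or more for CYP2C9 at a 5 µM dose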;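 also: 0 = sulfaphenazole-blocked wells and 1 = vehicle-only wells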
CYP2C19 inhib – blockers of cytochrome P450 2C19 activity – biochemical, luminescence, ADME assay, primary screen | P33261 | CYP2C19 Supersomes, luciferin-H EGE luminescence, 30 min | inhibition, % at 5 µM | 96,000 compounds, 21% hits | AID 778, 2007;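 active = CYP2C19 inhibition above a set limit at 5 µM in the primary screen, cut at about 50% in these data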;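 also: plate controls were negative control wells for no effect and 2.5 mM tranylcypromine positive control for full effect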
* marks the source's active call; other numbers are inactive results; x = no result shown. Rule as the data show it, unless noted: active = inhibition above about 30%; inactive = the rest.

SMILES | CYP2C19 act | PostGolgi ctrl | CYP2C9 inhib | PostGolgi yeast | CYP2C9 act | CYP2C19 inhib
CCCn1c(SCC(=O)Nc2sc(C)c(C)c2C(=O)OCC)nc2c1c(=O)n(C)c(=O)n2C | 1 | 3 | 66* | -7 | 0.3 | -3
Cc1ccc(C(C#N)c2ccc3c(C(F)(F)F)cc(C(F)(F)F)nc3n2)cc1 (configuration not stated) | 0.8 | 13 | 84* | -2 | 0.2 | 24
CCCNC(=O)COc1ccc(S(=O)(=O)Nc2ccc(C)cc2)cc1 | 0.3 | -11 | 52* | 4 | 0.5 | 69*
Cc1cccc(OCCC(=O)NCC(c2ccccc2)N(C)C)c1 (configuration not stated) | 0.8 | 1 | 1 | -4 | 1 | 17
CC(C)c1cc(NC(=O)CSc2nnc(-c3ccccc3F)n2C)on1 | 0.6 | -5 | 58* | 12 | 0.4 | 40
O=C(Nc1cnn(Cc2ccccc2)c1)c1cc2nc(-c3ccco3)cc(C(F)(F)F)n2n1 | 0.9 | 9 | 1 | 3 | 1 | 12
COCCNC(=O)c1ccccc1NC(=O)CN(c1ccc2c(c1)OCO2)S(C)(=O)=O | 0.1 | 6 | 92* | 7 | 0.1 | 86*
COc1ccccc1NCC(O)Cn1c2ccccc2c2ccccc21 (configuration not stated) | 0.3 | 57* | 77* | 13 | 0.2 | 69*
COc1ccc(N2CCN(C(=O)CC(NC(N)=O)c3cccc(Oc4ccccc4)c3)CC2)cc1 (configuration not stated) | 0.4 | 13 | 39 | 10 | 0.6 | 64*
Cc1ccc(-c2csc(N3CCC(NS(=O)(=O)c4ccc5c(c4)OCCO5)CC3)n2)cc1 | 0.5 | 28 | 63* | -2 | 0.4 | 47
CCCCNC(=O)C(CC)Sc1nc2sc(C(=O)OC)c(C)c2c(=O)n1N (configuration not stated) | x | 9 | x | 12 | x | x
CCOc1cc(/C=N/O)cc(Br)c1OCc1ccc(Cl)cc1 | 1 | 37* | 7 | 4 | 0.9 | 4
CN(CCNC(=O)CCNC(=O)Cn1ccc2ccccc2c1=O)Cc1ccccc1 | 1 | -1 | 9 | 3 | 0.9 | -4
COC(=O)C1(C(=O)OC)NOC2C(=O)N(c3ccc(Cl)cc3Cl)C(=O)C21 (configuration not stated) | 1 | -1 | -7 | 14 | 1.1 | 4
CCc1cccc(NC(=O)c2ccc(NS(=O)(=O)c3c(C)noc3C)cc2)c1 | 0.9 | 0 | 51* | 0 | 0.5 | 7
COc1ccc(N(CC(=O)O)S(=O)(=O)c2cccnc2)cc1 | 1.2 | 7 | -23 | 3 | 1.2 | -20
COc1ccc(C(c2nnnn2C(C)(C)C)N2CCN(c3nc4ccccc4s3)CC2)cc1 (configuration not stated) | 0.8 | 16 | 63* | 0 | 0.4 | 18
CCCCCN(C(=O)NC(=O)Nn1cnnc1)S(C)(=O)=O | 1 | 4 | -8 | -8 | 1.1 | -3
C=CCn1c(SCCC)nc(O)cc1=O | 1.1 | 9 | 2 | 1 | 1 | -7
O=C(NC1CCN(C(=O)N2CCOCC2)CC1)c1ccccc1 | 1 | 34* | 5 | 2 | 1 | 4
O=C(CSc1nc2ccccc2[nH]1)N1CCN(c2ccc(F)cc2)CC1 | 0.5 | -1 | 7 | -4 | 0.9 | 48
O=C(Nc1ccc2c(c1)C(=O)N(C1CCCCC1)C2=O)C1CCCO1 (configuration not stated) | 0.6 | 7 | 72* | 0 | 0.3 | 44
O=C(O)/C=C\C(=O)Nc1ccccc1C#Cc1ccc(Br)cc1 | 1 | -1 | 87* | 23 | 0.1 | -3
Cc1c(O)ccc(C(=O)CN2C(=O)c3ccccc3C2=O)c1O | 0.2 | -6 | 23 | -13 | 0.8 | 81*
Cc1ccc(C(=O)CSc2nnc(-c3ccco3)n2CC2CCCO2)cc1 (configuration not stated) | 0.8 | 13 | 2 | 6 | 1 | 21
SMILES | CYP2C19 act | PostGolgi ctrl | CYP2C9 inhib | PostGolgi yeast | CYP2C9 act | CYP2C19 inhib
CC(C)OC(=O)CSc1ncnc2c1cnn2Cc1ccccc1 | 0.7 | 0 | 31 | -2 | 0.7 | 32
C=CCN1C(=O)CSc2ccc(C(=O)NCCC3=CCCCC3)cc21 | 0.7 | 23 | 52* | 2 | 0.5 | 26
CCS(=O)(=O)N1CCCC(C(=O)NCCCOC(C)C)C1 (configuration not stated) | 0.9 | -1 | -16 | 1 | 1.2 | 12
Cc1ccc(C)c(N2CCN(S(=O)(=O)c3ccc4c(c3)CCC(=O)N4)CC2)c1 | 0.7 | 21 | 78* | 9 | 0.2 | 35
O=c1c(/C=C(\O)c2ccccc2)nc2ccccc2n1-c1ccccc1 | 0.5 | 30* | 34 | -10 | 0.7 | 46
COc1ccc(CCNC(=O)C(C)OC(=O)c2ccco2)cc1OC (configuration not stated) | 0.7 | 1 | 40 | -6 | 0.6 | 34
N#CC1=C(SCc2ccccc2)NC(=O)CC1c1cccc(O)c1 (configuration not stated) | 0.2 | 5 | 62* | 28 | 0.4 | 78*
CCCCCC1CC(CC(=O)O)C(=O)O1 (configuration not stated) | 0.8 | 3 | 11 | -4 | 0.9 | 17
COc1ccc(Cc2nc(-c3ccc(Br)cc3)no2)cc1 | 0.9 | 13 | 20 | -9 | 0.8 | 9
CCCCOc1ccc(-c2nc(-c3cccnc3)no2)cc1 | 0.8 | 3 | 14 | 1 | 0.9 | 16
CCCCNC(=O)c1sc(=S)n2c1[nH]c(=O)c1ccccc12 | 0.8 | 44* | 94* | 6 | 0.1 | 18
CC(=O)CSc1ncnc2c1oc1ccccc12 | 0.7 | 9 | 7 | 3 | 0.9 | 26
CC(C)(C)NC(=O)NC(=O)COC(=O)CCCc1c[nH]c2ccccc12 | 0.6 | 3 | 21 | -1 | 0.8 | 39
O=C(Cn1ccsc1=NC(=O)C(F)(F)F)c1ccccc1 | 0.4 | 14 | 35 | -7 | 0.6 | 57*
Fc1ccccc1C(c1nnnn1Cc1ccc2c(c1)OCO2)N1CCN(Cc2ccco2)CC1 (configuration not stated) | 0.8 | 3 | -20 | -4 | 1.2 | 23
CC1(C)CC(=O)C2=C(C1)N(c1ccc(F)cc1)C(=O)C2(O)C(F)(F)F (configuration not stated) | 0.5 | 0 | 14 | -11 | 0.9 | 50*
Cc1ccc(C(=O)/C=C/Nc2ccc([N+](=O)[O-])cc2Br)cc1 | 0.8 | -2 | 27 | -10 | 0.7 | 20
COCCCNC(=O)c1cccc(OC)c1OC | 0.4 | -5 | -8 | 3 | 1.1 | 56*
